Assay results: PubChem BioAssay AID588651 (The Scripps Research Institute Molecular Screening Center, 2011)
The source made the active and inactive calls. Cut-off read from the data, not from the text of the source: active = inhibition above about 65%; inactive = the rest.

Test system: Antitargets
Test: Fam108b inhibition by ABPP, late-stage follow-up, biochemical, gel-based ABPP, recombinant soluble Fam108b, HTS hits, complex proteome (AID 588651);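 note: Fam108b spiked into mouse brain membrane proteome; tested at 20 µM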
Conditions: FP-rhodamine labeling in proteome

SMILES	outcome
O=C(O)C1Nc2ccc(Br)cc2C2C=CCC12 (centres undefined)	inactive
CCc1cc(C(Cc2ccc3ccccc3n2)=NO)c(O)cc1O	active
CC1(C)CC(=O)C2=C(C1)c1c(ccc3ccccc13)NC2c1cc([N+](=O)[O-])cc([N+](=O)[O-])c1O (centres undefined)	inactive
O=[N+]([O-])c1ccc(NN=Cc2ccccc2O)cc1	inactive
Oc1oc(-c2ccccc2Br)nc1C=Nc1ccccn1	active
COc1cccc(C=NNC(=O)c2[nH]c(C)c(C(=O)NN=Cc3cccc(OC)c3O)c2C)c1O	active
O=C1C(Cl)=C(N2CCC(C(=O)O)CC2)C(=O)c2ccccc21	inactive
Oc1ccc(C=NNc2ccnc3cc(Cl)ccc23)c(O)c1O	active
O=C(NCC1CC1)c1ccc(Nc2nc3ccc(Br)cc3[nH]2)cc1	inactive
CC1CCCCN1S(=O)(=O)c1ccc(C(=O)Nc2ccccc2-c2nc3ccccc3[nH]2)cc1 (centres undefined)	inactive
CCOc1cc(/C=C2\C(=O)N(c3nc(-c4ccc(Br)cc4)cs3)N=C2c2ccccc2)ccc1O	active
O=[N+]([O-])c1ccc(NN=Cc2c[nH]c3ccccc23)c(S(=O)(=O)Nc2ccc(Cl)cc2)c1	inactive
Nc1cc(C(=O)O)c(N)c2c1C(=O)c1ccccc1C2=O	inactive
O=C(Nc1ccc2[nH]c(=S)sc2c1)Nc1ccccc1F	inactive
O=c1ccc2cc3c([nH]c4ccc(Br)cc43)oc-2c1O	inactive
O=c1cc(-c2ccc(O)c(-c3c(O)cc(O)c4c(=O)cc(-c5ccc(O)cc5)oc34)c2)oc2cc(O)cc(O)c12	active
COc1ccc2oc(=O)c(-c3csc(Nc4cccc(O)c4)n3)cc2c1	inactive

SMILES	outcome
COc1ccc(C=NNC(=O)c2ccc(O)cc2)cc1CN1CCCc2ccccc21	inactive
Cc1cc(Nc2ccc(Cl)cc2)nc(NCc2ccccc2)n1	inactive
COc1cccc(C=NNc2nc(Nc3ccc([N+](=O)[O-])cc3)nc(N3CCCC3)n2)c1O	inactive
O=C(Nc1ccc(-c2csc(Nc3cccc(C(F)(F)F)c3)n2)cc1)c1cccc(C(F)(F)F)c1	inactive
Brc1csc(C=NNc2nc3ccccc3s2)c1	inactive
CC1CCN(S(=O)(=O)c2ccc(C(=O)Nc3ccccc3-c3nc4ccccc4[nH]3)cc2)CC1	inactive
O=C(NC1CCCCC1)c1sc(=S)n2c1[nH]c(=O)c1ccccc12	inactive
O=C(Nc1ccc(-c2csc(Nc3ccccc3)n2)cc1)c1cc([N+](=O)[O-])cc(C(F)(F)F)c1	inactive
CSC[C@@H]1NC(=S)N(c2ccc(C)cc2)C1=O	inactive
Cc1ccc(-n2c(O)c(/C=N/Nc3ccc(S(=O)(=O)N4CCOCC4)cc3[N+](=O)[O-])c3ccccc3c2=O)c(C)c1	inactive
COc1cccc2c1C(=O)c1c(O)c3c(c(O)c1C2=O)C[C@@](O)(C(=O)CO)C[C@@H]3O[C@H]1C[C@H](N)[C@H](O)[C@H](C)O1	inactive
COc1ccc(S(=O)(=O)/N=C2\C=C(Nc3ccc(O)cc3)C(=O)c3ccccc32)cc1	inactive
COc1ccc(NC(=S)Nc2ccc3nsnc3c2)cc1	inactive
Fc1ccc2nc(Nc3nc4cc5c(cc4s3)OCO5)sc2c1	inactive
O=C(O)CCCNc1cc(N2CCN(C(=O)c3ccco3)CC2)c2noc3c2c1C(=O)c1ccccc1-3	inactive
Cc1nc2scc(-c3ccccc3)c2c(=O)o1	inactive
O=C(NN=Cc1ccc(O)cc1)c1cccc(NN=Cc2ccc(O)cc2)c1	active
